In experiment [1] the test system is Plasmodium falciparum Sir2 (PF13_0152, Sir2A). The experiment can be described thus: Plasmodium falciparum Sir2A binding compounds – biochemical, small-molecule microarray, 635 nm fluorescence, primary screen (AID 1098).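 Further: score merges spot fluorescence intensity with its signal-to-noise ratio.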 To be noted: fluorescence 635 nm, higher = more signal.
The nature of experiment [2]: probe aDKK1 binding to arrayed compounds – biochemical, biotinylated probe, 635/667 nm fluorescence, primary screen (AID 1099).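 Further: score merges 667nm spot fluorescence with signal to noise across triplicate slides; reference of the scale not given here.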 To be noted: small-molecule microarray, higher = more signal.
Experiment [3] in a line: probe aCHRDL2 binding to arrayed compounds – biochemical, biotinylated probe, 635/667 nm fluorescence, primary screen (AID 1100). The following applies: small-molecule microarray, higher = more signal.
A short description of experiment [4]: change in splice reporter luminescence, either direction, cell-based, HEK293, spliceosome inhibition project, primary screen (AID 1101).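 Further: HEK293 cells carrying a splicing-competent luciferase reporter gene; test concentration not given here.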 The following applies: HEK293 splicing luciferase reporter, 24 h, higher = more signal, called active from +8 up or from −8 down.
Experiment [5] has as its target Fibroblast growth factor 10 (Homo sapiens) (UniProt O15520). In words: compounds binding fibroblast growth factor 10 – biochemical, small-molecule microarray, 635 nm fluorescence, primary screen (AID 1102). To be noted: FGF10 binding, fluorescence 635 nm, higher = more signal.
The test system of experiment [6] is glycogen synthase kinase-3 (GSK3A per assay name; protocol says GSK3B). The experiment can be described thus: compounds binding glycogen synthase kinase-3 – biochemical, small-molecule microarray, 635 nm fluorescence, GSK3A, primary screen (AID 1103). Further: the record names both GSK3A and GSK3B. To be noted: fluorescence 635 nm, higher = more signal.
Experiment [7] deals with Epidermal growth factor receptor (Homo sapiens) (UniProt P00533). The experiment can be described thus: compounds binding epidermal growth factor receptor – biochemical, small-molecule microarray, 635 nm fluorescence, primary screen (AID 1104).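 Further: score merges 667 nm emission intensity with spot signal to noise over triplicate slides.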 To be noted: EGFR binding, higher = more signal.
In experiment [8] the target is Follistatin-related protein 3 (Homo sapiens) (UniProt O95633). In words: compounds binding follistatin-related protein 3 – biochemical, small-molecule microarray, 635 nm fluorescence, primary screen (AID 1105).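 Further: score merges emission near 667 nm and signal to noise per printed spot across three slides.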 The following applies: FSTL3 binding, higher = more signal.
Experiment [9] has as its target Dickkopf-related protein 1 (Homo sapiens) (UniProt O94907). The experiment can be described thus: small molecules binding DKK1 protein – biochemical, small-molecule microarray, 635 nm fluorescence scan, primary screen (AID 1106).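 Further: score merges emission near 667 nm with signal to noise over three replicate slides.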 The following applies: higher = more signal.
For experiment [10], the system named is Inhibin beta A chain (activin A). The experiment can be described thus: small molecules binding activin A – biochemical, small-molecule microarray, 635 nm fluorescence scan, primary screen (AID 1107).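 Further: mouse activin A protein probed at 4.33 µg/mL on printed slides; score merges bound-protein fluorescence near 667 nm with spot signal-to-noise.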 To be noted: INHBA, higher = more signal.

Consider 15 compounds from PubChem BioAssay.

Active and inactive are the calls of the source.

Chain of Dickkopf-related protein 1 (Homo sapiens) (O94907 whole entry, looked up): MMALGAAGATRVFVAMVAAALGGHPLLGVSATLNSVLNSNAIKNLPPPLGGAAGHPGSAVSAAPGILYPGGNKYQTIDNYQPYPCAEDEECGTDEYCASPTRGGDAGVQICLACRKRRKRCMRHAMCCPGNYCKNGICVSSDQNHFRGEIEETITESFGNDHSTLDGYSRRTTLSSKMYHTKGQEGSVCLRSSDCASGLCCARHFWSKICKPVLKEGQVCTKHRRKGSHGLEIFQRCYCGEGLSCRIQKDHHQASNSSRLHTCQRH
Chain of Follistatin-related protein 3 (Homo sapiens) (O95633 whole entry, looked up): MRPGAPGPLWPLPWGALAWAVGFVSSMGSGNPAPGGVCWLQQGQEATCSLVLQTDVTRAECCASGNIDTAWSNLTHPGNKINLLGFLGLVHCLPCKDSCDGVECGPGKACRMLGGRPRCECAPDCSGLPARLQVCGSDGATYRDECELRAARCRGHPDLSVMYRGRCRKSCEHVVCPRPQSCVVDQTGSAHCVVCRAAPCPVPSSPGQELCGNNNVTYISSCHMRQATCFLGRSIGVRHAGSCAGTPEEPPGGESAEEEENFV
Chain of Epidermal growth factor receptor (Homo sapiens) (P00533 whole entry, looked up): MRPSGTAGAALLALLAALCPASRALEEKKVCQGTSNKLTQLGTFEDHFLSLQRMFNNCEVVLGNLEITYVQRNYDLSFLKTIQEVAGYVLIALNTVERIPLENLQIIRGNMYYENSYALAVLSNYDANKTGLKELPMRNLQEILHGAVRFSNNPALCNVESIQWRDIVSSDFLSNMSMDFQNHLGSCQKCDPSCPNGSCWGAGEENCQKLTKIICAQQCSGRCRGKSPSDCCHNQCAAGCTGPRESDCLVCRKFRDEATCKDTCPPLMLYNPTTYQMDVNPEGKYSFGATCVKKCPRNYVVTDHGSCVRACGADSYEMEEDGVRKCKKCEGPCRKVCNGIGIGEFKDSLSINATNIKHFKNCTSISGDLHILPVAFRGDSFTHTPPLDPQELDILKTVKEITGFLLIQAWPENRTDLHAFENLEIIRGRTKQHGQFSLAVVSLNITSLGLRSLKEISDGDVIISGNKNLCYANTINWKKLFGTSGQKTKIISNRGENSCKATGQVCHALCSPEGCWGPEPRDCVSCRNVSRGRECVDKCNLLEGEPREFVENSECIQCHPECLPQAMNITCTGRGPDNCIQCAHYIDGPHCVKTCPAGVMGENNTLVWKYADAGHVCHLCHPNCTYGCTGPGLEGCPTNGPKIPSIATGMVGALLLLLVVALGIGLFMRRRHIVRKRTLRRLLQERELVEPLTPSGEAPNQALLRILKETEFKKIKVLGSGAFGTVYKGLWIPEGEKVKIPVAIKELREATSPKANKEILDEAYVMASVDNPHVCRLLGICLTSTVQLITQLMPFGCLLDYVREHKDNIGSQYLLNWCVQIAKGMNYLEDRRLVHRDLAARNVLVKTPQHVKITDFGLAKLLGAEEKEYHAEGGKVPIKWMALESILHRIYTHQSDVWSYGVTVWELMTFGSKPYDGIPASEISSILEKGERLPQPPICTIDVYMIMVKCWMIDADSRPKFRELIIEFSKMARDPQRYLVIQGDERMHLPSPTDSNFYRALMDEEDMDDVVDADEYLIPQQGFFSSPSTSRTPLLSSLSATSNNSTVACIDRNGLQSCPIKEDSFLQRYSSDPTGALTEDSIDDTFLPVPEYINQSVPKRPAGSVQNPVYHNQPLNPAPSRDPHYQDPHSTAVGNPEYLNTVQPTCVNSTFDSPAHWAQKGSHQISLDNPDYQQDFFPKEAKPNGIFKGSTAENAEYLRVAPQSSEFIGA
Chain of Fibroblast growth factor 10 (Homo sapiens) (O15520 whole entry, looked up): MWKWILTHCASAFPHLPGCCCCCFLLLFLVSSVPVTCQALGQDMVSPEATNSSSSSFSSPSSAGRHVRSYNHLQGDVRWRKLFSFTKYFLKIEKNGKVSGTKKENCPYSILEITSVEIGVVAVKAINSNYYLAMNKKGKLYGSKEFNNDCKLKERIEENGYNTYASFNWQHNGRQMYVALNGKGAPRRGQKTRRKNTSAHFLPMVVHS

`CCCCCCC#C[Si](O[C@H](c1ccccc1)c1cn([C@H](CO)Cc2ccccc2)nn1)(C(C)C)C(C)C`: the composite z-score in experiment [1] is 0.984; in experiment [2], -0.35; in experiment [3], -0.101; in experiment [5], 0.629; in [6], 0.166; in [7], -0.525. Besides, the composite z-score in experiment [8] was -0.25; in [9], -0.15; in [10], -0.33. Also, the z-score in experiment [4] is -0.77 (inactive).
With `C=C/C=C/[C@H]1C(=C)CN([C@@H](Cc2ccccc2)C(=O)OC)[C@@H]1[C@H](O)Cc1ccccc1`, the composite z-score was -0.181 in [1]; -0.167 in experiment [2]; 0.44 in experiment [3]; -0.557 in [5]; -0.546 in experiment [6]; -1.23 in experiment [7]. In addition, the figures for the composite z-score in experiment [8], in [9] and in [10] were -0.542, -0.306 and 0.97, respectively. Further, the z-score in [4] is 1.04 (inactive).
With `COC(=O)c1c(CC[C@@H](CO)NC(=O)N2CCC[C@H]2Cn2cc(-c3ccccn3)nn2)oc(C(C)=O)c1C(=O)OC`, the composite z-score was 1.23 in experiment [1]; -0.238 in experiment [2]; -0.337 in experiment [3]; 0.0437 in experiment [5]; 0.209 in [6]; 0.0417 in experiment [7]. The results for the composite z-score in experiment [8], in [9] and in [10] were -0.144, -0.17 and 0.113, respectively. The z-score in experiment [4] was -1.25 (inactive).
`CCOc1cc(C(O)C2C=CC3C(=O)N(c4ccccc4)C(=O)C3N2Nc2ccccc2)ccc1O` (stereo not given): the composite z-score in [1] is 0.716; in [2], -0.0126; in experiment [3], 0.834; in experiment [5], 0.671; in [6] it was 0.0622; in experiment [7] it was -0.114. Further, the composite z-score in [8] is 0.128; in experiment [9], -0.832; in [10], 0.829. Further, the z-score in experiment [4] is 0.608 (inactive).
For the compound `C[N+](C)(C)CCCC[C@@H]1NC(=O)[C@@H]2C[C@H](C(=O)NCCCCCN)[C@H](c3cccc(OCCO)c3)N2C1=O`, the composite z-score is 1.07 in [1]; 0.0277 in experiment [2]; 0.356 in experiment [3]; 1.12 in experiment [5]; 1.3 in [6]; -0.167 in experiment [7]. Besides, the composite z-score was -0.144 in [8], -0.17 in experiment [9] and -0.68 in experiment [10]. Besides, the z-score in [4] is -0.657 (inactive).
With `CN(C)C(=O)[C@]1(Cc2ccccc2CN=[N+]=[N-])N=C(c2ccc(OCCCO)cc2)O[C@@H]1c1ccccc1CN=[N+]=[N-]`, the composite z-score was 0.0579 in experiment [1]; 0.423 in experiment [2]; 0.708 in experiment [3]; 1.17 in [5]; 1.32 in experiment [6]; -0.0263 in experiment [7]. Moreover, the composite z-score in [8] is 1.18; in [9] it was -0.38; in experiment [10], 0.844. Further, the z-score in experiment [4] is 0.646 (inactive).
For the compound `CN(C)CCCNC(=O)[C@@]1(c2ccc([N+](=O)[O-])cc2)CC(=O)N(C2CCCCC2)[C@@H]1c1ccc(CO)cc1I`, the composite z-score in experiment [1] is 1.12; in experiment [2], -0.116; in [3], 0.736; in experiment [5], -0.341; in experiment [6], 1.28; in experiment [7], -0.0949. Further, the figures for the composite z-score in [8], in [9] and in experiment [10] were 0.381, -0.212 and 0.462, respectively. The z-score in [4] was -3.68 (inactive).
`COCCOC(=O)N1C(=O)[C@@]2(c3cc(C#Cc4ccc(OC)cc4)ccc31)[C@H](C(N)=O)[C@H]1C(=O)O[C@H](c3ccccc3)[C@H](c3ccccc3)N1[C@@H]2c1ccccc1OCCO`: the composite z-score in experiment [1] was determined as 1.48; in experiment [2], 0.714; in experiment [3] it was 0.634; in experiment [5], 1.12; in experiment [6] it was 1.21; in [7], 0.824. The values for the composite z-score in experiment [8], in experiment [9] and in experiment [10] were 0.93, 0.705 and 0.312, respectively. Besides, in [4], the z-score is -0.265 (inactive).
Take `C=CC[C@@]1(C(=O)NCc2ccccc2)N=C(c2ccc(OCCCO)cc2)O[C@@H]1c1ccccc1N=[N+]=[N-]`: the composite z-score in [1] is 0.888; in experiment [2], 0.925; in experiment [3], 1.02; in [5], 1.22; in experiment [6], -0.119; in [7] it was -0.104. For the same compound, the composite z-score is 0.751 in [8], -0.295 in experiment [9] and 0.817 in [10]. Moreover, the z-score in [4] is -1.35 (inactive).
Consider `Cc1ccc(S[C@]2(C(=O)NCC(F)(F)F)CC(=O)N(C(C)C)[C@@H]2c2ccc(CO)cc2I)cc1`, for which the composite z-score in experiment [1] was 0.903; in experiment [2], 0.372; in [3], 0.893; in experiment [5], 0.203; in [6] it was -0.547; in experiment [7] it was -0.619. The composite z-score in experiment [8] was -1.02; in experiment [9], -0.78; in experiment [10] it was 0.743. In addition, the z-score in experiment [4] was -0.465 (inactive).
As for `C=CC[C@]1(C(=O)NCCCOC)N=C(c2ccc(OCCCO)cc2)O[C@H]1c1ccccc1N=[N+]=[N-]`, the composite z-score in [1] is 1.65; in experiment [2], -0.188; in experiment [3], 0.658; in experiment [5], 1.44; in [6] it was 0.746; in experiment [7], -0.223. The composite z-score in experiment [8] is 0.348; in [9], -0.516; in [10], 1.29. For the same compound, the z-score in experiment [4] was -0.885 (inactive).
In the case of `COC(=O)[C@@]1(Cc2ccc(F)cc2)[C@@H]2[C@@H](CC(=O)[C@H]2CC(=O)C(=O)N(C)C)CN1C(=O)c1ccccc1`, the composite z-score in experiment [1] worked out at 0.532; in [2], 1.21; in experiment [3], 1.19; in [5], 0.849; in [6], 1.09; in experiment [7] it was 0.251. Further, the composite z-score in experiment [8] is 1.32; in experiment [9], -0.598; in experiment [10], 0.793. Further, the z-score in experiment [4] is -0.191 (inactive).
Consider `C=C(CCCC)C(=O)CC[C@H](OC(C)=O)c1cccc(OCCO)c1`, for which the composite z-score in [1] was 0.707; in experiment [2], -0.409; in experiment [3], -0.193; in experiment [5], -0.633; in experiment [6], -0.654; in [7], -0.961. Further, the values for the composite z-score in experiment [8], in experiment [9] and in experiment [10] were -0.794, -0.759 and -0.162, respectively. Also, the z-score in experiment [4] was 1.01 (inactive).
On to `COc1cc2c(cc1O)C=[N+](Cc1cccc(OC(F)(F)F)c1)CC2`, for which the composite z-score is 0.674 in experiment [1]; -0.084 in experiment [2]; 0.39 in experiment [3]; -0.0931 in [5]; -0.104 in experiment [6]; 0.128 in experiment [7]. Also, the composite z-score in [8] was found to be 0.534; in [9] it was 0.141; in [10], 0.994. The z-score in [4] was -0.663 (inactive).
`CCCCN1CC=CC23O[C@@H]4/C=C\CCC(C)OC(=O)C4[C@H]2C(=O)N(CCCCCO)[C@@H]3C1=O` (stereo not given in full): the composite z-score in [1] was 0.0665; in experiment [2], -0.267; in experiment [3] it was 0.421; in experiment [5], -1.28; in experiment [6] it was -0.577; in experiment [7] it was -0.762. Besides, the composite z-score in [8] is -0.668; in experiment [9] it was -1.41; in [10] it was -0.323. In addition, the z-score in [4] is -0.259 (inactive).
